Experimental data published in PubChem BioAssay (NCATS).
Inconclusive results are not listed. Active and inactive are the calls of the source. Calls follow the shape of the dose curve; as a rule, active = well fitted curve in the direction sought with a large enough effect; inconclusive = small, poorly fitted or top-dose-only effect, or another doubt; inactive = no such curve, though single readings can be large; an effect the other way counts as inactive or inconclusive. Where a SMILES comes first, the peptide text is derived from it. [ ]: non-standard residue; d: D form. pGlu = O=C1CC[C@@H](C(=O)O)N1; Thz = O=C(O)[C@@H]1CSCN1

Experiments:
NIH3T3 [1] = test: Cytotoxic Profiling of Annotated Libraries Using Quantitative High-Throughput Screening (AID 1296008); conditions: Five cell lines viability, CellTiter-Glo ATP luminescence, 48-72 h; max response: active compounds read low; also: nearly all actives have a fitted effect of over 60% in size
Outline: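 Cells exposed to compounds for 48 or 72 hr at 37 degrees Celsius. Viability read as ATP-coupled luminescence with CellTiter-Glo after 10 min at room temperature.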

C33A = test: Primary qHTS to identify gynecologic anti-cancer compounds using libraries of approved drugs and bioactive compounds (AID 1345084); conditions: Gynecologic cancer cell panel viability, ATPlite luminescence, 48 h; series mostly up to 57.5 µM; also: nearly all actives have a fitted effect of over 55% in size
Outline: (§1)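 ATP-based viability (ATPlite), 1,000 cells/well, 16 h pre-incubation, 48 h compound at 37 C, 5% CO2, 15 min RT before read.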

CASKI = test: as above; conditions: Gynecologic cancer cell panel viability, ATPlite luminescence, 48 h; series mostly up to 57.5 µM
Outline: as §1

Es-2 = test: as above; conditions: Gynecologic cancer cell panel viability, ATPlite luminescence, 48 h; series mostly up to 57.5 µM
Outline: as §1

HeLa = test: as above; conditions: Gynecologic cancer cell panel viability, ATPlite luminescence, 48 h; series mostly up to 57.5 µM
Outline: as §1

Hek293T = test: as above; conditions: Gynecologic cancer cell panel viability, ATPlite luminescence, 48 h, control line for the selectivity index; series mostly up to 57.5 µM
Outline: as §1

PA-1 = test: as above; conditions: Gynecologic cancer cell panel viability, ATPlite luminescence, 48 h; series mostly up to 57.5 µM
Outline: as §1

NIH3T3 [2] = test: qHTS assay to identify novel small-molecules to repurpose for Merkel cell carcinoma treatment (AID 1296009); conditions: MCC and control cell lines, CellTiter-Glo viability, 72 h; at 44.8 µM (top of the series) unless noted; also: nearly all actives have a fitted effect of over 60% in size
Outline: (§2)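 Cells were treated for 72 hr at 37 degree celsius with compounds in 8- or 11-point dose response. Viability was read by CellTiter-Glo luminescence, normalized to no-cell (cytotoxicity) and DMSO controls.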

CAOV3 = test: Primary qHTS to identify gynecologic anti-cancer compounds using libraries of approved drugs and bioactive compounds (AID 1345084); conditions: Gynecologic cancer cell panel viability, ATPlite luminescence, 48 h; series mostly up to 57.5 µM; also: nearly all actives have a fitted effect of over 55% in size
Outline: as §1

JEG-3 = test: as above; conditions: Gynecologic cancer cell panel viability, ATPlite luminescence, 48 h; series mostly up to 57.5 µM
Outline: as §1

OV90 = test: as above; conditions: Gynecologic cancer cell panel viability, ATPlite luminescence, 48 h; series mostly up to 57.5 µM
Outline: as §1

SKOV3 = test: as above; conditions: Gynecologic cancer cell panel viability, ATPlite luminescence, 48 h; series mostly up to 57.5 µM
Outline: as §1

HACAT = test: qHTS assay to identify novel small-molecules to repurpose for Merkel cell carcinoma treatment (AID 1296009); conditions: MCC and control cell lines, CellTiter-Glo viability, 72 h; at 44.8 µM (top of the series) unless noted; also: nearly all actives have a fitted effect of over 60% in size
Outline: as §2

MCC-13 = test: as above; conditions: MCC and control cell lines, CellTiter-Glo viability, 72 h; series mostly up to 46 µM
Outline: as §2

MKL-1 = test: as above; conditions: MCC and control cell lines, CellTiter-Glo viability, 72 h; series mostly up to 46 µM
Outline: as §2

MKL-2 = test: as above; conditions: MCC and control cell lines, CellTiter-Glo viability, 72 h; series mostly up to 46 µM
Outline: as §2

UISO = test: as above; conditions: MCC and control cell lines, CellTiter-Glo viability, 72 h; series mostly up to 46 µM
Outline: as §2

WaGa = test: as above; conditions: MCC and control cell lines, CellTiter-Glo viability, 72 h; series mostly up to 46 µM
Outline: as §2

MCC-26 = test: as above; conditions: MCC and control cell lines, CellTiter-Glo viability, 72 h; series mostly up to 46 µM
Outline: as §2
% is scaled to controls: 0 for no effect and ±100 for the full control effect; potency is read from the fitted curve at half-maximal effect.

COc1ccc(/C=C/C(=O)Nc2ccccc2C(=O)O)cc1OC
inactive: max response (NIH3T3 [1]) -8.92% | Potency (C33A) | Potency (CASKI) | Potency (Es-2) | Potency (HeLa) | Potency (Hek293T) | Potency (PA-1)

CC(=O)O[C@H]1C[C@@]2(C)[C@@H](C[C@@H](O)[C@H]3[C@@]4(C)CC[C@@H](O)[C@@H](C)[C@@H]4CC[C@@]32C)/C1=C(\CCC=C(C)C)C(=O)O
inactive: outcome (NIH3T3 [1]) | outcome (NIH3T3 [2]) | Potency (C33A) | Potency (CAOV3) | Potency (CASKI) | Potency (Es-2) | Potency (HeLa) | Potency (Hek293T) | Potency (JEG-3) | Potency (OV90) | Potency (PA-1) | Potency (SKOV3)

CC1(C)[C@@H](O[C@H]2O[C@H](C(=O)O)[C@@H](O)[C@H](O)[C@H]2O[C@@H]2O[C@H](C(=O)O)[C@@H](O)[C@H](O)[C@H]2O)CC[C@]2(C)[C@H]3C(=O)C=C4[C@@H]5C[C@@](C)(C(=O)O)CC[C@]5(C)CC[C@@]4(C)[C@]3(C)CC[C@@H]12
inactive: Potency (C33A) | Potency (CAOV3) | Potency (CASKI) | Potency (Es-2) | Potency (HeLa) | Potency (Hek293T) | Potency (JEG-3) | Potency (OV90) | Potency (PA-1)

O=C(Nc1ccc2[nH]ncc2c1)C1CCC1
inactive: max response (NIH3T3 [1]) 4.63% | Potency (C33A) | Potency (CASKI) | Potency (Es-2) | Potency (HeLa) | Potency (Hek293T) | Potency (JEG-3) | Potency (OV90) | Potency (PA-1) | Potency (SKOV3)

O=C1CC[C@@H](C(=O)N2CSC[C@H]2C(=O)O)N1 ([pGlu]-[Thz]-OH)
inactive: outcome (NIH3T3 [1]) | outcome (NIH3T3 [2]) | Potency (C33A) | Potency (CAOV3) | Potency (CASKI) | Potency (Es-2) | Potency (HeLa) | Potency (Hek293T) | Potency (JEG-3) | Potency (OV90) | Potency (PA-1) | Potency (SKOV3)

O=Cc1ccc(O)c(O)c1O
inactive: outcome (HACAT) | Potency (MCC-13) | Potency (C33A) | Potency (CAOV3) | Potency (CASKI) | Potency (Es-2) | Potency (HeLa) | Potency (Hek293T) | Potency (JEG-3) | Potency (OV90) | Potency (PA-1) | Potency (SKOV3)

Nc1ccc([N+](=O)[O-])cc1O
active: Potency (PA-1) 4470 nM
inactive: Potency (MCC-13) | Potency (C33A) | Potency (CAOV3) | Potency (HeLa) | Potency (Hek293T) | Potency (JEG-3)

Cc1nc2ccccc2n1Cc1ccc(Cl)cc1
active: Potency (OV90) 8910 nM | Potency (SKOV3) 3980 nM
inactive: max response (NIH3T3 [1]) -22.4% | Potency (MCC-13) | Potency (CAOV3) | Potency (HeLa) | Potency (JEG-3)

Cc1[nH]cnc1CN1CCc2c(c3ccccc3n2C)C1=O
inactive: Potency (MCC-13) | Potency (MKL-1) | Potency (MKL-2) | Potency (UISO) | Potency (WaGa) | Potency (C33A) | Potency (CAOV3) | Potency (CASKI) | Potency (Es-2) | Potency (HeLa) | Potency (Hek293T) | Potency (JEG-3) | Potency (PA-1) | Potency (SKOV3)

CCCSc1ccc2nc(NC(=O)OC)[nH]c2c1
active: Potency (NIH3T3 [1]) 1880 nM | Potency (MCC-13) 1680 nM | Potency (Es-2) 3550 nM | Potency (HeLa) 2000 nM | Potency (Hek293T) 891 nM | Potency (PA-1) 1580 nM | Potency (SKOV3) 2240 nM

O=C(O)c1cc(O)c(O)c(O)c1
inactive: Potency (C33A) | Potency (CAOV3) | Potency (CASKI) | Potency (Es-2) | Potency (HeLa) | Potency (Hek293T) | Potency (JEG-3) | Potency (OV90) | Potency (PA-1)

Nc1ccc(O)c([N+](=O)[O-])c1
inactive: outcome (HACAT) inactive [at 92 µM] | Potency (MCC-13) | Potency (C33A) | Potency (CAOV3) | Potency (CASKI) | Potency (Es-2) | Potency (HeLa) | Potency (Hek293T) | Potency (JEG-3) | Potency (PA-1) | Potency (SKOV3)

COC(=O)C1=C(C)NC(C)=C(C(=O)OC)C1c1cccc(NC(=O)NCCCN2CCC(c3cccc(OC)c3)CC2)c1
inactive: Potency (C33A) | Potency (Es-2) | Potency (HeLa) | Potency (Hek293T)
active: Potency (CAOV3) 22400 nM

CC(C(=O)O)c1ccc(C(=O)c2ccccc2)s1 (stereo not given)
inactive: outcome (HACAT) | Potency (MCC-13) | Potency (MCC-26) | Potency (MKL-1) | Potency (MKL-2) | Potency (UISO) | Potency (WaGa) | Potency (C33A) | Potency (CAOV3) | Potency (CASKI) | Potency (Es-2) | Potency (HeLa) | Potency (Hek293T) | Potency (JEG-3) | Potency (OV90) | Potency (PA-1)

CN(CCCOc1ccc(Cc2ccccc2)cc1)CCC(=O)O
inactive: outcome (NIH3T3 [1]) | outcome (NIH3T3 [2]) | Potency (C33A) | Potency (CAOV3) | Potency (CASKI) | Potency (Es-2) | Potency (HeLa) | Potency (Hek293T) | Potency (JEG-3) | Potency (OV90) | Potency (PA-1) | Potency (SKOV3)
